Screens (PubChem BioAssay)
Shown are actives, neighbours in structure and some others; about 18% of the full set was active somewhere.
RORg inh – blocks mouse ROR gamma transcriptional activity | AID 2551 | Potency, µM (titrated, usually from 53.6 µM), most hits filed as inhibitors | P51450 | Drosophila S2 Gal4-RORgamma UAS-luciferase reporter, 20 h | actives 5.4% (n = 310,000); also: nearly all actives have a fitted effect of over 60% in size
Target sequence (P51450 whole entry, looked up, the tested form may be a part): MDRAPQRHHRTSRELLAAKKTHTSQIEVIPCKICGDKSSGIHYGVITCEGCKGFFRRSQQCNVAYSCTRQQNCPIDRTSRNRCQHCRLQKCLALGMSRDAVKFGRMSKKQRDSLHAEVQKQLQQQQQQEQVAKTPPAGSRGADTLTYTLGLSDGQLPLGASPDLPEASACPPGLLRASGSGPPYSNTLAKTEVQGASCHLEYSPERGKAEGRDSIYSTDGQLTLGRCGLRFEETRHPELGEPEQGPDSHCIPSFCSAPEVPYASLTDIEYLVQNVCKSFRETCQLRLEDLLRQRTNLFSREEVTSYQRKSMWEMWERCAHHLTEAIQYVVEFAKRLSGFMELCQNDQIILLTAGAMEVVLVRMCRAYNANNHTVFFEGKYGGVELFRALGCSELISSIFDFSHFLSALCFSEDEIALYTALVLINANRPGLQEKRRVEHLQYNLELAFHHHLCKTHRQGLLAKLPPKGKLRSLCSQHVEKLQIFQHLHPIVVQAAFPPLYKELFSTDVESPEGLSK
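In this cell-based reporter format, copper sulfate (700 uM final) drives Gal4–ROR gamma fusion expression from a metallothionein promoter in Drosophila Schneider cells; compounds preincubated 1 hr, reporter read after 20 hr at ambient temperature.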
Gal4-VP16 FLuc – Gal4-VP16 reporter inhibition counter-screen; Potency, µM (titrated, usually from 53.6 µM), most hits filed as inhibitors; Drosophila S2 Gal4-VP16 UAS-luciferase, luminescence, 20 h; actives 3.5% (n = 310,000); AID 2546;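 also: Gal4-VP16 expression switched on by copper sulfate through the metallothionein promoter; nearly all actives have a fitted effect of over 50% in size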
TDP1 cell noCPT – qHTS for Inhibitors of human tyrosyl-DNA phosphodiesterase 1 (TDP1): qHTS in cells in absence of CPT; Potency, µM (top dose mostly 46.2 µM), most hits filed as inhibitors; AID 686978, 2013; actives 15% (n = 420,000); DT40 Tdp1-/- hTDP1 cells, no CPT, ATP luminescence, 48 h; also: nearly all actives have a fitted effect of over 55% in size
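Chicken DT40 Tdp1-/- cells stably complemented with human TDP1 were seeded at 400 cells/well with DMSO in place of 20 nM camptothecin. After compound pinning, cells grew at least 48 hr at 37 °C; viability read by CellTiter-Glo luminescence.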
DT40 TDP1 CPT – DT40-hTDP1 cell growth loss with CPT; Potency, µM (series often up to 46.2 µM), most hits filed as inhibitors; chicken DT40 Tdp1-/-;hTDP1 cells + 20 nM CPT, ATP luminescence, 48 h; actives 12% (n = 420,000); also: nearly all actives have a fitted effect of over 55% in size
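Chicken DT40 Tdp1-/- cells stably complemented with human TDP1 were seeded at 400 cells/well in medium containing 20 nM camptothecin, exposed to pin-transferred compounds, and grown at 37 °C for at least 48 hr. Viability was read as ATP luminescence.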
LDHA inh – inhibitors of human lactate dehydrogenase A | purified LDHA, NADH/diaphorase-resazurin fluorescence; hits give low values | activity change, % (values are at about 110 or 230 µM) | actives 0.15% (n = 480,000) | AID 1347041; in the data active = activity change below about -30%; inconclusive = mostly about -25% to -30%
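Resorufin fluorescence (ex540/em590), read at 0 and 20 min after diaphorase/resazurin addition, reports the NADH left after a 5 min room-temperature reaction of 2 nM human LDH5 with 0.06 mM NADH and 0.2 mM pyruvate.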
IL1B secr inh – inflammasome signaling inhibition, IL-1 beta readout. actives 4.7% (n = 360,000). THP-1 LPS/ATP IL-1B secretion, AlphaLISA, 16 h; hits give low values. activity change, % at 57.5 µM; in the data active = activity change below about -50%; inconclusive = mostly about -30% to -49%
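THP-1 cells pretreated 1 hr with compounds (up to 57.5 uM final), then stimulated with LPS (250 ng/mL final) plus ATP (1.25 mM final); secreted IL-1B measured by AlphaLISA after 16 hr, decreased signal indicating inhibition.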
Hits are given with their value; - = inactive; ? = inconclusive; . = not tested or not shown. Unless noted, calls follow the shape of the dose curve; as a rule, active = well fitted curve in the direction sought with a large enough effect; inconclusive = small, poorly fitted or top-dose-only effect, or another doubt; inactive = no such curve, though single readings can be large; an effect the other way counts as inactive or inconclusive.

SMILES | RORg inh | Gal4-VP16 FLuc | TDP1 cell noCPT | DT40 TDP1 CPT | LDHA inh | IL1B secr inh
COc1ccc(CN(C)C(=O)c2cc(-c3ccccc3)nc3ccc(C)cc23)c(OC)c1OC | - | - | 16µM | 18µM | - | -64
CCc1cccc(C)c1NC(=S)NCc1ccc2c(c1)cc(C)n2C | 5.6µM | 7.9µM | 16µM | 21µM | - | -
CC(C)(C)OC(=O)N1CCC(C(=O)Nc2ccc(C(=O)NCCc3ccccc3)cc2)CC1 | . | . | 10.3µM | ? | - | -
Cn1c(COc2ccc(Cl)cc2)nnc1SCCOc1ccc(Cl)cc1 | . | . | . | . | - | .
Cc1cc2ccccc2n1CC(=O)N(C)Cc1ccc(C(N)=O)cc1 | . | . | . | . | - | .
COC(=O)c1cc(Br)ccc1NC(=O)c1ccc(OC)cc1 | . | . | . | . | - | .
C/C(=N/NC(=O)c1nnn(-c2nonc2N)c1COc1ccccc1)c1ccccc1Cl | 22µM | ? | - | ? | - | -
CC(C)(C)CNC(=O)c1nc[nH]c1C(=O)N1CCCCC1 | . | . | . | . | - | .
Oc1ccc(C2(c3cccc(Cl)c3)CCCCC2)cc1 | . | . | . | . | - | .
Cc1nc2ncnn2c(N2CCCCC2)c1Cc1ccccc1 | . | . | . | . | - | .
Cc1c(O)ccc(C(=O)CN2CCN(c3ccccc3)CC2)c1O | - | - | 23µM | ? | - | -
O=C(CSc1ncc(-c2ccc(F)cc2)o1)Nc1cccc(Cl)c1 | . | . | . | . | - | .
O=C(O)c1c2c(nc3ccc(Cl)cc13)CCC2 | - | - | - | - | - | -
O=C1CCCC2=C1C(c1ccc(F)cc1)C=C1c3cc4c(cc3CCN12)OCCCO4 (configuration not stated) | . | . | . | . | - | .
CCC/C=C(\CCC)C(NC(=O)C(C)(C)C)c1ccc(C(=O)OC)cc1 (configuration not stated) | - | - | . | . | . | .
Cc1ccc(CSC2=Nc3ccccc3C3=NC(CC(=O)NCc4cccs4)C(=O)N23)c(C)c1 (configuration not stated) | . | . | 21µM | 15µM | - | .
O=C(CCSc1nc(-c2ccc3c(c2)OCO3)cc(C(F)(F)F)n1)NCc1ccccc1 | - | - | 14.6µM | ? | - | -
O=C(NN=Cc1ccc(N2CCOCC2)s1)c1ccc([N+](=O)[O-])cc1 | . | . | 18.4µM | ? | - | ?
CCC(C)Sc1cccc(-c2nc3ccccn3c2NCc2ccccc2)c1 (configuration not stated) | . | . | ? | ? | - | ?
O=C(NC1CCCCC1)c1cc2sc3ccccc3c2s1 | . | . | . | . | - | .
N#CC(C#N)=C1C(=O)N(CCN2CCOCC2)c2ccccc21 | ? | ? | ? | 29µM | - | .
CCC1CSC(Nc2ccc(C(=O)/C=C/c3ccc(Br)cc3)cc2)=N1 (configuration not stated) | - | - | ? | ? | - | -93
COc1cc(C(=O)Oc2ccccc2C#N)ccc1OCc1ccc(Cl)cc1 | . | . | . | . | - | .
COc1ccc(/C=N/NC(=O)c2ccc(Cl)cc2)cc1Cn1cc(Cl)cn1 | ? | ? | ? | - | - | -
O=C(COc1ccc(Br)cc1)c1ccc2c(c1)CCCC2 | - | - | 23µM | ? | - | -
CN1CCN(CCC(=O)N/N=C/c2cc([N+](=O)[O-])ccc2O)CC1 | ? | ? | ? | ? | - | -
O=C(Nc1nc2ccc(Oc3ccccc3)cc2s1)c1cc([N+](=O)[O-])ccc1N1CCOCC1 | - | - | 13µM | ? | - | -
CCCSc1ncc(Cl)c(C(=O)NCc2ccc(OC)cc2)n1 | . | . | ? | - | - | .
CCC(=O)C1=C(c2ccc(F)cc2)N(C(=O)CC)n2c(nnc2-c2ccc(OC)cc2)S1 | . | . | 2.9µM | 4.1µM | - | .
O=C(NCCCN1CCN(c2cccc(Cl)c2)CC1)c1sc2ncccc2c1-n1cccc1 | . | . | 23µM | ? | - | .
